Experiment [1] in a line: qHTS assay to identify small molecule agonists of H2AX (AID 1224845; active = well fitted activation curve with a large enough effect in the signal ratio in the repeat runs, not every such curve was filed as active; the % refers to the signal ratio). In outline:
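Wild-type CHO-K1 cells, plated overnight, exposed 3hr at 37C to 15 concentrations (0.76% DMSO final). Lysed, then HTRF anti-pH2AX (S139) cryptate and anti-H2AX-d2 antibodies, 24 hr room temperature; 665/620 nm emission read.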
(Quantitative high-throughput screening tests each substance at several concentrations.)

Experiment [2] in a line: qHTS assay to identify small molecule agonists of the hypoxia (HIF-1) signaling pathway (AID 1224846; active = well fitted activation curve with a large enough effect in the signal ratio in the repeat runs, not every such curve was filed as active; the % refers to the signal ratio). Put shortly:
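HRE-bla ME-180 beta-lactamase reporter cells in medium with 0.5% dialyzed FBS, pre-incubated 5 h then exposed to compounds 17 h at 37C, 5% CO2; reporter induction read with CCF4-AM FRET substrate.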

Experiment [3] can be described thus: qHTS assay to identify small molecule agonists of the estrogen related receptor (ERR) signaling pathway from Tox21 library (AID 1224849; calls by dose curve; also: nearly all actives have a fitted effect of over 15% in size). The conditions noted are these: ERR reporter cell line, ONE-Glo luciferase, 18 h; at 92.4 µM (top of the series) unless noted. Put shortly: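 ERR reporter cells (NTP line) pre-incubated 6 hours at 37 C, then exposed to compounds for 18 hours at 37 C. ONE-Glo luciferase luminescence was read after 30 minutes at room temperature.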

A short description of experiment [4]: qHTS RealTime-Glo MT Cell Viability Assay in HepG2 cells - 24 hour (AID 1224867). Also: nearly all actives have a fitted effect of over 50% in size. In outline:
(§1)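 HepG2 cells (600/well) were dispensed with RealTime-Glo reagents, incubated 5 h at 37 °C, then treated with compounds in DMSO for up to 40 h. Nonlytic NanoLuc luminescence reflecting viable cells was read at each stated time point.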

The nature of experiment [5]: A CellTox Green Cytotoxicity Assay to monitor cytotoxicity in HEK293 cells - 0 hour (AID 1224869). Also: nearly all actives have a fitted effect of over 50% in size. Put shortly: (§2)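 HEK293 cells, 600/well, were preincubated 5 hours and then exposed to compounds at 37 C for up to 40 hours. A cell-impermeant cyanine dye staining dead-cell DNA was read by fluorescence at 0, 8, 16, 24, 32 and 40 h time points.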
A short description of experiment [6]: qHTS RealTime-Glo MT Cell Viability Assay in HepG2 cells - 40 hour (AID 1224870). Also: nearly all actives have a fitted effect of over 50% in size. Put shortly: (§3)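 HepG2 cells (600/well) mixed with RealTime-Glo MT reagent, settled 5 h at 37 C/5% CO2 before compound addition. Nonlytic NanoLuc luminescence from viable-cell prosubstrate reduction read repeatedly during 40 h treatment at 37 C.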
Experiment [7] in a line: A CellTox Green Cytotoxicity Assay to monitor cytotoxicity in HEK293 cells - 40 hour (AID 1224871). Also: nearly all actives have a fitted effect of over 45% in size. In outline: as §2
Experiment [8] in a line: qHTS RealTime-Glo MT Cell Viability Assay in HepG2 cells - 8 hour (AID 1224873). Also: nearly all actives have a fitted effect of over 55% in size. Put shortly:
as §3

Experiment [9] in a line: A CellTox Green Cytotoxicity Assay to monitor cytotoxicity in HEK293 cells - 24 hour (AID 1224875). Also: nearly all actives have a fitted effect of over 45% in size. Put shortly: as §2
The nature of experiment [10]: qHTS RealTime-Glo MT Cell Viability Assay in HepG2 cells - 32 hour (AID 1224877). Also: nearly all actives have a fitted effect of over 55% in size. In outline:
as §1

A short description of experiment [11]: A CellTox Green Cytotoxicity Assay to monitor cytotoxicity in HepG2 cells - 24 hour (AID 1224878). Also: nearly all actives have a fitted effect of over 45% in size. Also: potency is read from the fitted curve at half-maximal effect. In outline:
(§4)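 HepG2 cells, 600/well, preincubated 5 h with CellTox Green dye, then exposed to Tox21 compounds in DMSO at 37 C for up to 40 h. Dead-cell DNA fluorescence read at the indicated time point.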

Experiment [12] is described as follows: A CellTox Green Cytotoxicity Assay to monitor cytotoxicity in HepG2 cells - 40 hour (AID 1224879). Also: nearly all actives have a fitted effect of over 40% in size. Also: potency is read from the fitted curve at half-maximal effect. In outline: as §4
Experiment [13] can be described thus: qHTS RealTime-Glo MT Cell Viability Assay in HEK293 cells - 0 hour (AID 1224880). Also: nearly all actives have a fitted effect of over 45% in size. Also: potency is read from the fitted curve at half-maximal effect. Put shortly:
(§5)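 600 cells/well were plated with the nonlytic NanoLuc/prosubstrate reagent, pre-incubated 5 h, then given 23 nL of compound in DMSO. Incubation at 37 C for 40 h, with luminescence from viable-cell-reduced substrate read repeatedly from 0 h.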

The nature of experiment [14]: A CellTox Green Cytotoxicity Assay to monitor cytotoxicity in HEK293 cells - 32 hour (AID 1224881). Also: nearly all actives have a fitted effect of over 40% in size. Put shortly: as §2
Experiment [15] in a line: qHTS assay to identify small molecule agonists of H2AX - cell viability counter screen (AID 1224847; calls by dose curve; also: top concentration of the series differs between compounds; nearly all actives have a fitted effect of over 30% in size). In outline: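 Read-out: CellTiter-Glo luminescence, 30 min RT. Cells: wild-type CHO-K1, 1000/well, 10% FBS, plated overnight at 37C. Treatment: 15 concentrations, 3 hr, 37C, 0.76% DMSO.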
Experiment [16] in a line: qHTS RealTime-Glo MT Cell Viability Assay in HEK293 cells - 32 hour (AID 1224868). Also: top concentration of the series differs between compounds; nearly all actives have a fitted effect of over 50% in size. In outline:
(§6)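 HEK293 cells seeded with NanoLuc/prosubstrate reagent, rested 5 h at 37 C, then dosed and kept at 37 C up to 40 h. Nonlytic real-time luminescence from viable cells read at 0, 8, 16, 24, 32 and 40 h.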

The nature of experiment [17]: qHTS RealTime-Glo MT Cell Viability Assay in HEK293 cells - 16 hour (AID 1224872). In outline: as §6
The nature of experiment [18]: qHTS RealTime-Glo MT Cell Viability Assay in HEK293 cells - 40 hour (AID 1224874). Also: nearly all actives have a fitted effect of over 50% in size. The conditions noted are these: RealTime-Glo luminescence; max response: active compounds read low. Put shortly:
as §5

Experiment [19] in a line: A CellTox Green Cytotoxicity Assay to monitor cytotoxicity in HepG2 cells - 16 hour (AID 1224876). Also: nearly all actives have a fitted effect of over 45% in size. Put shortly:
as §4

The nature of experiment [20]: qHTS assay to identify small molecule antagonists of the estrogen related receptor (ERR) signaling pathway from Tox21 library (AID 1224848). Also: nearly all actives have a fitted effect of over 50% in size. In outline: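 ERR reporter cell line (from NTP) seeded 2,000 cells/well, rested 6 h at 37 C/5% CO2, then pin-dosed with compounds in DMSO. After 18 h at 37 C, ONE-Glo added; luminescence read after 30 min at room temperature.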

Values without a mark were called inactive. Inconclusive results are not listed. The source made the active and inactive calls. Unless noted, calls follow the shape of the dose curve; as a rule, active = well fitted curve in the direction sought with a large enough effect in the repeat runs; inconclusive = weak or mixed curves; inactive = no such curve, though single readings can be large; an effect the other way counts as inactive or inconclusive.
% is scaled to controls: 0 for no effect and ±100 for the full control effect.

Take `CC(C)(C)c1cc(CO)cc(C(C)(C)C)c1O`: the Potency entry in experiment [1], in [4], in experiment [5], in experiment [6], in experiment [7] and in experiment [8] was “inactive” throughout. The Potency result in experiment [9], in experiment [10], in [11], in experiment [12], in experiment [13] and in experiment [14] was “inactive” each time. The call in experiment [2] was inactive. Moreover, the activity change, positive = activation in experiment [3] is -33.2%.

Take `OCC1CC2CC1C1CCC(CO)C21` (configuration not stated): the Potency entry in experiment [1], in [15], in experiment [4], in experiment [16], in experiment [5] and in experiment [6] was “inactive” throughout. The Potency result in experiment [7], in experiment [17], in experiment [9], in [19], in [10] and in experiment [11] was “inactive” throughout. Moreover, the Potency result in [12], in experiment [13] and in [14] was “inactive” in each case. The activity change, positive = activation in experiment [3] was -2.51%. Further, the max response in experiment [18] was -17.3%.

As for `CCC(C)N(C)C(=O)c1cc2ccccc2c(-c2ccccc2Cl)n1` (configuration not stated), the Potency entry in experiment [1], in experiment [15], in [4], in experiment [5], in experiment [6] and in experiment [7] was “inactive” throughout. Besides, the Potency result in [8], in [9], in experiment [19], in experiment [10] and in [14] was “inactive” in each case. Further, the Potency in experiment [11] is 25.2 µM (active); in experiment [12], 28.2 µM (active); in experiment [13], 31.7 µM (active).

With `CC(=O)c1c(C)c([N+](=O)[O-])c(C(C)(C)C)c([N+](=O)[O-])c1C`, the Potency result in [1], in experiment [4], in [16], in [5], in experiment [6] and in [8] was “inactive” in each case. Moreover, the Potency result in experiment [9], in [19], in experiment [10], in [11], in [12] and in experiment [13] was “inactive” in each case. Moreover, the Potency entry in [14] is “inactive”. The outcome in experiment [2] was inactive. In addition, the max response in experiment [18] was -9.27%.

For `N=C(N=C(N)N)N1CCOCC1`, the Potency result in experiment [1], in experiment [15], in experiment [20], in experiment [4], in experiment [16] and in [5] was “inactive” throughout. The Potency result in experiment [6], in experiment [17], in experiment [8], in [9], in experiment [19] and in [10] was “inactive” each time. Moreover, the Potency result in [11], in experiment [13] and in experiment [14] was “inactive” throughout. The activity change, positive = activation in experiment [3] was 10.8% [at 42.5 µM]. For the same compound, the max response in [18] is 6.38%.

As to `Nc1ccc(C(=O)N2CC3CC(CN(Cc4ccccc4)C3)C2)cc1`, the Potency entry in experiment [1], in [15], in experiment [20], in experiment [4], in [16] and in experiment [5] was “inactive” throughout. The Potency result in experiment [6], in experiment [7], in experiment [17], in experiment [8], in experiment [9] and in experiment [10] was “inactive” each time. The Potency entry in [11], in [12], in [13] and in experiment [14] was “inactive” each time. Moreover, the activity change, positive = activation in [3] was -11% [at 42.5 µM]. Moreover, the max response in experiment [18] is -8.65%.

As for `Cc1cccc(C(C)(C)C)c1O`, the Potency result in experiment [1], in [4], in experiment [16], in [5], in experiment [6] and in experiment [17] was “inactive” in each case. The Potency entry in experiment [8], in experiment [19], in experiment [10] and in experiment [11] was “inactive” each time. In addition, in experiment [2], the compound was classed as inactive. Also, the max response in experiment [18] was -2.49%.

The values above are taken from PubChem BioAssay (Tox21).
